The whole screen tested about 39,000 compounds, of which about 3,300 (8.5%) were called active. What follows is part of a selection rich in actives, with near analogues and random picks from the rest.
Tested on: HepG2
Assay: cytotoxicity call (relative viability < 0.9)
Conditions: 10 µM

SMILES	cytotoxicity call
Cc1ccc(S(=O)(=O)Nc2cccc3c2O[C@H](CN(C)Cc2ccc(-c4ccccc4)cc2)[C@@H](C)CN([C@H](C)CO)C3=O)cc1	inactive
c1ccc(Oc2ccccc2)cc1	inactive
CCC1OC(=O)CC(O)C(C)C(OC2OC(C)C(O)C(N(C)C)C2O)C(CCN2CC(C)CC(C)C2)CC(C)C(=O)C=CC(C)=CC1COC1OC(C)C(O)C(OC)C1OC (centres undefined)	active
C[C@@H]1CCCCO[C@H](CN(C)C)[C@@H](C)CN([C@H](C)CO)C(=O)c2cc(NC(=O)Nc3cccc4ccccc34)ccc2O1	inactive
COc1ccc(S(=O)(=O)Nc2ccc3c(c2)CC(=O)N([C@H](C)CO)C[C@H](C)[C@@H](CN(C)Cc2ccc(-c4ccccc4)cc2)O3)cc1	inactive
CCCNC(=O)Nc1ccc2c(c1)C(=O)N(C)C[C@@H](OC)[C@@H](C)CN(C(=O)C1CCOCC1)[C@H](C)CO2	inactive
C[C@@H]1CCCCO[C@@H](CN(C)S(=O)(=O)c2ccc(Cl)cc2)[C@H](C)CN([C@H](C)CO)C(=O)c2cc(NC(=O)Nc3ccc(F)cc3)ccc2O1	active
Cc1ccc(S(=O)(=O)N(C)C[C@@H]2Oc3c(NS(=O)(=O)c4cccs4)cccc3C(=O)N([C@H](C)CO)C[C@@H]2C)cc1	active
CC1CCC2C(C)C(O)OC3OC4(C)CCC1C32OO4 (centres undefined)	active
CCOC(=O)N1CCN(C(=O)CN(C)S(=O)(=O)c2ccc3c(c2)c(=O)n(C)c(=O)n3C)CC1	inactive
Cc1noc(C)c1S(=O)(=O)N(C)C[C@H]1OCCCC[C@@H](C)Oc2ccc(N(C)C)cc2C(=O)N([C@H](C)CO)C[C@@H]1C	inactive
COc1ccc(S(=O)(=O)Nc2ccc3c(c2)C(=O)N([C@H](C)CO)C[C@@H](C)[C@@H](CN(C)C(=O)Nc2ccccc2)OCCCC[C@@H](C)O3)cc1	inactive
Cc1noc(C)c1NC(=O)N(C)C[C@@H]1Oc2c(NC(=O)NC(C)C)cccc2C(=O)N([C@H](C)CO)C[C@@H]1C	inactive
COc1ccc2c3c(n(c2c1)C)[C@@H](CO)N(C[C@]13CCN(CC1)S(=O)(=O)c1cn(cn1)C)C(=O)Nc1ccc(cc1)F	inactive
O=C(C[C@@H]1CC[C@H]2[C@@H](COC[C@@H](O)CN2S(=O)(=O)c2cccc(Cl)c2)O1)NC1Cc2ccccc2C1	inactive
O[C@H]1[C@H](O)[C@@H](O)[C@H](O)[C@@H](O)[C@H]1O	inactive
CO[C@@H]1[C@@H](O[C@@H]2O[C@H](C)[C@@H](O[C@H]3C[C@@](C)(O)[C@@H](O)[C@H](C)O3)[C@H](N(C)C)[C@H]2O)[C@@H](CC=O)C[C@@H](C)[C@@H](O[C@H]2CC[C@H](N(C)C)[C@@H](C)O2)/C=C/C=C/C[C@@H](C)OC(=O)C[C@H]1O	inactive
Cc1ccc(S(=O)(=O)N(C)C[C@@H]2OCCCC[C@@H](C)Oc3ccc(NC(=O)Nc4c(C)noc4C)cc3C(=O)N([C@@H](C)CO)C[C@H]2C)cc1	inactive
C[C@@H]1CCCCO[C@@H](CN(C)S(=O)(=O)c2ccc(Cl)cc2)[C@@H](C)CN([C@@H](C)CO)C(=O)c2cc(NC(=O)c3ccccc3)ccc2O1	inactive
COc1ccc(S(=O)(=O)N(C)C[C@@H]2OCCCC[C@@H](C)Oc3ccc(NS(C)(=O)=O)cc3C(=O)N([C@@H](C)CO)C[C@H]2C)cc1	inactive

SMILES	cytotoxicity call
CC1=C(/C=C/C(C)=C/C=C/C(C)=C/C=C/C=C(C)/C=C/C=C(C)/C=C/C2=C(C)C(=O)[C@@H](O)CC2(C)C)C(C)(C)C[C@H](O)C1=O	inactive
C[C@@H]1CN([C@@H](C)CO)C(=O)c2cc(NC(=O)Nc3cccc4ccccc34)ccc2O[C@H]1CN(C)C(=O)NC1CCCCC1	inactive
C[C@@H]1CN([C@H](C)CO)C(=O)c2cc(NC(=O)Nc3ccc(C(F)(F)F)cc3)ccc2O[C@@H](C)CCCCO[C@@H]1CN(C)C(=O)c1ccccc1	inactive
C[C@@H]1CN([C@@H](C)CO)C(=O)c2cccc(NC(=O)Nc3ccc(C(F)(F)F)cc3)c2O[C@H]1CN(C)C(=O)Nc1ccc(C(F)(F)F)cc1	inactive
Nc1c(O)cccc1C(=O)O	inactive
C[C@H](C(=O)N(C)C[C@H]1OCc2ccccc2-c2c(n(C)c3ccccc23)C(=O)N([C@@H](C)CO)C[C@H]1C)c1ccccc1	inactive
C[C@@H]1CN([C@H](C)CO)C(=O)c2cc(NC(=O)NC3CCCCC3)ccc2O[C@@H](C)CCCCO[C@H]1CN(C)Cc1ccc2c(c1)OCO2	inactive
COc1ccc([Si](C)(C)[C@H]2[C@H](CCO)O[C@@]3(C(=O)N(Cc4ccc(N(C=O)c5ccccc5)cc4)c4ccccc43)[C@@H]2C)cc1	active
COc1ccc(S(=O)(=O)Nc2ccc3c(c2)C(=O)N([C@@H](C)CO)C[C@@H](C)[C@H](CN(C)S(=O)(=O)c2ccc(Cl)cc2)OCCCC[C@H](C)O3)cc1	inactive
CC[C@H](C)[C@H]1O[C@]2(C=C[C@@H]1C)C[C@@H]1C[C@@H](C/C=C(\C)[C@@H](O[C@H]3C[C@H](OC)[C@@H](O[C@H]4C[C@H](OC)[C@@H](NC(C)=O)[C@H](C)O4)[C@H](C)O3)[C@@H](C)/C=C/C=C3\CO[C@@H]4[C@H](O)C(C)=C[C@@H](C(=O)O1)[C@]34O)O2	active
C[C@@H]1CN([C@H](C)CO)S(=O)(=O)c2ccc(-c3ccc(F)cc3)cc2O[C@H]1CN(C)S(C)(=O)=O	inactive
C[C@H]1CN([C@@H](C)CO)C(=O)c2cc(NC(=O)Nc3ccc(F)cc3)ccc2O[C@H]1CN(C)Cc1ccc(-c2ccccc2)cc1	inactive
C[C@@H]1CCCCO[C@H](CN(C)Cc2ccccc2)[C@H](C)CN([C@@H](C)CO)C(=O)c2cc(NC(=O)Nc3ccc(F)cc3)ccc2O1	active
CN1CCN(C(=O)c2nn(C)c3c2CCN(S(C)(=O)=O)C3)CC1	inactive
Cc1ccc(S(=O)(=O)N2CCO[C@@H]2CNC(=O)C(=O)NCc2ccccn2)cc1	inactive
COc1ccc(NC(=O)Nc2ccc3c(c2)C(=O)N([C@H](C)CO)C[C@@H](C)[C@H](CN(C)Cc2ccccc2)OCCCC[C@H](C)O3)cc1	active
C[C@H]1CN([C@@H](C)CO)C(=O)c2cc(NC(=O)Nc3ccc(F)cc3)ccc2O[C@H]1CN(C)C(=O)Nc1cccc2ccccc12	inactive
C[C@H](CO)N1C[C@H](C)[C@H](CN(C)C(=O)Nc2ccc(C(F)(F)F)cc2)Oc2ccc(NC(=O)C3CCCCC3)cc2C1=O	inactive
C[C@@H]1CN([C@@H](C)CO)C(=O)Cc2cc(NC(=O)C3CCCCC3)ccc2O[C@@H]1CN(C)S(=O)(=O)c1cn(C)cn1	inactive
C[C@@H]1CN([C@H](C)CO)C(=O)c2cc(NS(=O)(=O)c3cn(C)cn3)ccc2O[C@@H](C)CCCCO[C@H]1CN(C)S(=O)(=O)c1cn(C)cn1	inactive

SMILES	cytotoxicity call
C[C@@H]1CN([C@H](C)CO)C(=O)CCCn2nncc2CO[C@H]1CN(C)S(=O)(=O)c1ccc(Cl)cc1	inactive
N[C@@H]1CC[C@@H](CCn2cc(-c3ccccn3)nn2)O[C@H]1CO	inactive
O=S(=O)(O)O/N=C(\Cc1ccc(O)cc1)S[C@H]1O[C@H](CO)[C@@H](O)[C@H](O)[C@H]1O	inactive
COc1ccc(CNC(=O)C[C@@H]2C[C@H]3c4cc(NC(=O)NC5CCCC5)ccc4O[C@H]3[C@H](CO)O2)cc1	inactive
C=CCOC(=O)[C@@H]1[C@H]2C(=O)O[C@H](c3ccccc3)[C@H](c3ccccc3)N2[C@H](c2ccc(OCCOC(=O)[C@@H]3C[C@@H]4C(=O)N5CCC[C@H]5C(=O)N4[C@@H]3c3ccc(O)cc3)cc2)[C@@]12C(=O)Nc1ccccc12	inactive
COc1ccc(C#Cc2ccc3c(c2)O[C@H](CN(C)S(=O)(=O)c2ccccc2F)[C@@H](C)CN([C@H](C)CO)S3(=O)=O)cc1	inactive
C[C@@H]1CN([C@H](C)CO)C(=O)c2cc(NC(=O)C3CCCCC3)ccc2O[C@@H](C)CCCCO[C@H]1CN(C)C(=O)C1CCCCC1	inactive
COCCOC(=O)N1C(=O)[C@@]2(c3ccccc31)[C@H](C(=O)N1CCCCCCC1)[C@H]1C(=O)O[C@H](c3ccccc3)[C@H](c3ccccc3)N1[C@@H]2c1ccc(OCCO)cc1	inactive
C[C@H]1CN([C@@H](C)CO)C(=O)c2cc(C#CC3CCCC3)cnc2O[C@@H]1CN(C)S(=O)(=O)c1cccc(F)c1	active
CC(C)NC(=O)Nc1ccc2c(c1)CC(=O)N([C@@H](C)CO)C[C@H](C)[C@@H](CN(C)S(=O)(=O)c1ccccc1)O2	inactive
CCNC(=O)C[C@@H]1C=C[C@@H](NC(=O)C2CCOCC2)[C@@H](CO)O1	inactive
NCC(=O)NCC(=O)O	inactive
C[C@@H]1CCCCO[C@@H](CN(C)Cc2ccc(C(=O)Nc3ccccc3N)cc2)[C@@H](C)CN([C@H](C)CO)C(=O)c2cc(NC(=O)NC3CCCCC3)ccc2O1	inactive
CC1C=CC=CC=CC=CC=CC=CC=CC(OC2OC(C)C(O)C(N)C2O)CC2OC(O)(CC(O)CC(O)C(O)CCC(O)CC(O)CC(=O)OC(C)C(C)C1O)CC(O)C2C(=O)O (centres undefined)	inactive
Cc1noc(C)c1NC(=O)N(C)C[C@@H]1OCCCC[C@H](C)Oc2ccc(NC(=O)CCC(F)(F)F)cc2C(=O)N([C@@H](C)CO)C[C@H]1C	inactive
Cc1ccc(S(=O)(=O)Nc2ccc3c(c2)C(=O)N([C@H](C)CO)C[C@H](C)[C@@H](CN(C)C(=O)c2ccccc2)OCCCC[C@@H](C)O3)cc1	inactive
C[C@@H]1CCCCO[C@@H](CN(C)Cc2ccc3c(c2)OCO3)[C@H](C)CN([C@@H](C)CO)C(=O)c2cc(NC(=O)Nc3ccc(F)cc3)ccc2O1	inactive
C[C@@H]1CCCCO[C@H](CN(C)Cc2ccc(Cl)c(Cl)c2)[C@H](C)CN([C@@H](C)CO)C(=O)c2cc(NC(=O)CCC(F)(F)F)ccc2O1	active
COc1ccc(NC(=O)N(C)C[C@H]2Oc3ccc(NC(=O)CCCCCC(=O)Nc4ccccc4N)cc3C(=O)N([C@@H](C)CO)C[C@H]2C)cc1	inactive

Source: the antibiotic and cytotoxicity screens of Wong et al. (2023)
